The values that follow come from the supplement of paper PMC9337992.

± gives the standard deviation of the averaged measurements.

For the assay, the system named is MDAMB436. The assay is described as follows: cell proliferation (confluence) relative to DMSO control; higher = less growth inhibition. As to conditions: 5 uM; 6 d. As for the experimental part: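 Epigenetic chemical probe screen: 15 TNBC cell lines, 500 cells per well in 384-well plates, treated with 5 uM of each of 36 SGC probes for 6 d. Confluency was imaged by IncuCyte ZOOM and normalised to DMSO control wells. Four replicate wells per compound.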
As for `c1ccc([C@@H]2C[C@H]2NC2CCNCC2)cc1`, the cell proliferation was 93.8 ± 3.3%.

On to `O=C(O)CNC(=O)c1c(O)c2ccccc2n(Cc2ccccc2)c1=O`, for which the cell proliferation turned out to be 96.4 ± 0.42%.

`COc1cc(C(=O)N2CC[C@@H](O)[C@@H](N)C2)cc2nc(-c3cc4ccccc4n3CC3CC3)n(C)c12` gave a cell proliferation of 76.4 ± 6.2%.
